Measured values as given in PubChem BioAssay AID717 (Columbia University Molecular Screening Center, 2007).
Hit rate of the full screen: of about 91,000 compounds, about 40 (0.04%) were called active. Rule as the data show it: active = activation above about 37%; inactive = the rest. The list is a sample of the results.

Target: Bifunctional epoxide hydrolase 2 (Homo sapiens) (UniProt P34913)
Assay: soluble epoxide hydrolase activators, primary screen, biochemical, human sEH (AID 717)
Conditions: purified human sEH enzymatic activity, activator screen; at 2 µM; stronger effect = higher value

Bifunctional epoxide hydrolase 2 (Homo sapiens), sequence (P34913 whole entry, looked up): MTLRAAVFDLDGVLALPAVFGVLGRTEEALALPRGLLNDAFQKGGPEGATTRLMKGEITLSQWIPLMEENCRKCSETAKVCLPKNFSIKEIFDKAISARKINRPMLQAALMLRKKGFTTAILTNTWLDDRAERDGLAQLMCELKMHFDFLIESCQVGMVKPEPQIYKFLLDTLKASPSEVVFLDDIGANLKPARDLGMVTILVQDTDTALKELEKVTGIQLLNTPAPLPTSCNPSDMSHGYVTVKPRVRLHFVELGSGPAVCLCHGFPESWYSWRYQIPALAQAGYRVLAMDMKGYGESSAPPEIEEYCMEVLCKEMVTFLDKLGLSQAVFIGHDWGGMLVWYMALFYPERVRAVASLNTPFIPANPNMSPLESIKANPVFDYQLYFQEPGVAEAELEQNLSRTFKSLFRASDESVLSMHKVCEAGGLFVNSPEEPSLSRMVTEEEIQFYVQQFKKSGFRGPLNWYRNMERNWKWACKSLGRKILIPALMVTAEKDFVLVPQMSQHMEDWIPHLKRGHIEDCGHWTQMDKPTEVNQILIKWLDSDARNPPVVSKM

activation, inactive:
COc1ccc(C)cc1NC(=O)CCC(=O)Nc1nnc(C(F)(F)F)s1 -15.1%, Cc1nnsc1S(=O)(=O)Cc1ccccc1Cl -3.8%, CCCCNC(=O)c1onc(CSc2cccc(OC)c2)c1C(=O)O 11.8%, CS(=O)(=O)N1CCN(c2ccc(C(=O)NC3C4CC5CC(C4)CC3C5)cc2[N+](=O)[O-])CC1 (stereo unspecified) 8.8%, C(=N/N1CCN(c2ccccc2)CC1)/c1cccs1 4.8%, COCCCNC(NC(=O)c1ccc(C)cc1)C(Cl)(Cl)Cl (stereo unspecified) 18.3%, CCOC(=O)C1=C(CN2CCc3ccccc32)NC(=O)NC1c1cc(C)ccc1C (stereo unspecified) 7.8%, Nc1ccc(-c2sc(N)nc2-c2ccccc2)cc1 10.7%, COCC(C)NC(=O)c1ccc(-n2nc(C(F)(F)F)cc2-c2cccs2)cc1 (stereo unspecified) 3.4%, CC(=O)c1cn(CCCCCCCCCCn2cc(C(C)=O)c(=O)[nH]c2=O)c(=O)[nH]c1=O 3.2%, Cc1csc(=NC(=O)c2ccccc2)n1CCO 7.3%, CCc1ccc(C(=O)CSc2nnc(C)c(=O)[nH]2)cc1 -0.4%, CCCn1nnnc1NC(=O)COc1ccc(Cl)cc1C 36.8%, COc1ccccc1CNC(=O)c1ccc(SC)cc1OC 1%, Cc1nn(C)cc1/C=C1\CCC/C(=C\c2cn(C)nc2C)C1=O 11.7%, CCN(CC)c1nc(-c2ccccc2)cc(C(F)(F)F)c1C#N 30.7%, Nc1c(-c2cccc(Cl)c2)cnn1-c1cccc([N+](=O)[O-])c1 0.1%, O=c1c2ccccc2c(-c2ccc(Br)cc2)nn1Cc1ccccc1 -4.3%, O=C(COC(=O)c1ccccc1NC(=O)c1ccco1)Nc1ccc2c(c1)OC(F)(F)O2 -28.9%, CCCCNCc1ccc(SC)cc1 -8.5%, NC(=O)N1CCCC1C(=O)Nc1ccc(Cl)c(Cl)c1 (stereo unspecified) -4.5%, CCCCNC(=O)CSc1nc2ccc(NC(=O)CSc3nnc(COc4ccccc4C)n3C)cc2s1 -88.3%, Cc1cc(C(=O)OCC(=O)Nc2ccc(F)c(F)c2)c(C)o1 -9.4%, COc1ccc(CCNC(=S)NC(=O)/C=C/c2ccc(C)cc2)cc1OC 3.7%, CC1=NN(Cc2ccccc2)C(=O)/C1=C/c1ccc(N(C)C)cc1 4.2%, CCn1cc(C(=O)N/N=C(/C)c2ccc(F)cc2)c(=O)c2cc(F)c(N3CCCC3)cc21 11.6%, COc1ccc(NS(=O)(=O)c2ccc(NC(=S)NC(=O)CC(C)C)cc2)cc1 1.9%, O=C(NCCCN1CCOCC1)c1cc2c(s1)CCC2 -5.4%, O=C(CN1C(=O)NC(Cc2ccccc2)(Cc2ccccc2)C1=O)NCC1CCCCC1 11.9%, O=C(OCN1C(=O)c2ccccc2C1=O)/C(=C\c1ccco1)NC(=O)c1ccccc1 -78.7%, COC(=O)CNC(=O)c1ccccc1[N+](=O)[O-] 18.9%, CCOc1ccc(C(CCc2ccccc2)NC(=O)c2ccc(OC)c(OC)c2)cc1OCC (stereo unspecified) 23.3%, CC(CNc1ccc([N+](=O)[O-])cc1)NC(=O)c1ccccc1Br (stereo unspecified) 5%, C=CCn1c(-c2ccc(Cl)cc2)ccc(C#N)c1=O 2.9%, COc1ccc2c(c1)SC(C)CC2=O (stereo unspecified) 13.9%, CC1(C)CC(=O)C(C=NCCN2CCN(C(=S)Nc3cccc(Cl)c3)CC2)=C(O)C1 -11.3%, Cc1ccc(-c2csc(N(Cc3ccco3)C(=O)c3cccs3)n2)cc1 11.6%, CCOC(=O)NNC(=O)c1ccc(Cl)cc1 0.5%, CC(Oc1ccc(Cl)cc1Cl)C(=O)/C=C/N(C)C (stereo unspecified) -10%, COc1ccc(/C=N/Nc2nc3ccccc3c(=O)[nH]2)cc1 10%, O=[N+]([O-])c1ccc(NCCCN2CCOCC2)c(Cl)c1 -17.1%, Clc1ccc(-n2nnnc2CN2CCCCC2)cc1Cl -4%, C=CCOC(=O)C1=C(C)NC(C)=C(C(=O)OCC=C)C1c1cccs1 8.4%, COc1ccc(-c2cc(C(=O)n3cnc4ccccc43)c3ccccc3n2)cc1 11.7%, COc1cc(C(=O)N2CCN(C/C=C/c3ccccc3)CC2)cc(OC)c1C 11.7%, CCCCNC(=S)NNC(=O)c1cc(C)on1 -1.6%, CN(CC#CCC(c1ccccc1)c1ccccc1)C(C)(C)C -4.2%, CC(C)(C)c1cc2cccnc2n1Cc1ccccc1 -9.8%, COc1cc(C2C(C(=O)OCCC#N)=C(C)NC3=C2S(=O)(=O)c2ccccc23)cc(OC)c1OC (stereo unspecified) -9%, c1ccc(CSc2ncnc3c2sc2nc(N4CCOCC4)c4c(c23)CCCC4)cc1 -8.4%, c1cnc(Nc2nc(-c3ccc4ccccc4c3)cs2)nc1 9.6%, c1ccc2c(CSCc3nc4ccccc4[nH]3)cccc2c1 -10.8%, CCOC(=O)c1c(NC(=O)c2ccc(N3CCOCC3)c([N+](=O)[O-])c2)sc(C)c1C -11.3%, O=C(CN1CCN(S(=O)(=O)c2ccc(Cl)s2)CC1)NCc1ccc(Cl)cc1 0.3%, COc1ccc(C(=S)Nc2ccccc2)cc1 -3.8%, Cc1nn(-c2ccccc2)c(Cl)c1C(=O)Nc1ccccc1 2%, O=C(CNC(=O)c1cc2c(s1)CCC2)Nc1ccccc1Br -12.2%, CCNC(=S)N1CCN(C(=O)c2ccco2)CC1 1%, COc1cc(/C=N/O)cc(Br)c1OS(=O)(=O)c1ccc(C)cc1 12.9%, CCOC(=O)COc1cc(OCC(=O)OCC)c2c(=O)cc(-c3ccccc3)oc2c1 15.3%, Cc1ccc(C(=O)NNC(=O)OC(C)(C)C)c(Cl)c1 2%, Cc1ccc(NC(=S)N/N=C2/CCCc3c(C)cc(C)cc32)cc1 9.9%, O=C(CCC(=O)OCc1cccc(C(=O)Oc2ccccc2)c1)Nc1cccc2ccccc12 -9.6%, O=C(CSCc1c(Cl)cccc1Cl)NN1C(=O)c2ccccc2C1=O -21.2%, Cc1ccc(N2C(=O)C(Cc3ccccc3)NC2=S)cc1 (stereo unspecified) -3.9%, COc1ccc(NC(=O)CSc2nc(N)c(-c3ccccc3)c(=O)[nH]2)cc1 -3.7%, Cc1nn(C)c(Oc2ccccc2)c1[N+](=O)[O-] -3%, O=C(CSc1ccc(/C=N/NC(=O)c2cccc(F)c2)o1)Nc1ccccc1 -79%, CCOc1c2ccc(C(=O)NCc3ccc(OC(F)(F)F)cc3)cc2nn1C -0.5%, CC1=NN(C(=O)c2ccccc2Br)C(O)(c2cccnc2)C1 (stereo unspecified) -13.7%, Cc1nn(-c2ccccn2)c2c1C(c1ccncc1)C1=C(CC(C)(C)CC1=O)N2 (stereo unspecified) 3.8%, Cc1ccc(Oc2ccc3c(c2)C(=O)N(c2cccc4cccnc24)C3=O)cc1 -10.3%, Cc1cc(C)c2c(-n3cccc3)c(C(=O)NNS(=O)(=O)c3ccc(F)cc3)sc2n1 11.1%, Cc1nn(C)cc1C(=O)NNC(=S)Nc1ccc(Cl)cc1 -12.9%, O=C(NC1=NCCS1)[C@H](Cc1ccccc1)N1C(=O)c2ccccc2C1=O -7.6%, CCCCNC(=O)CCn1c(=S)[nH]c2cc3c(cc2c1=O)OCO3 -13.6%, O=C(c1cccc(F)c1)N1CCN(c2ccc([N+](=O)[O-])c(N3CCCCC3)c2)CC1 -8.2%, COc1ccc(N(CC(=O)N/N=C/c2cccc3c2OCCO3)S(=O)(=O)c2ccc(NC(C)=O)cc2)cc1 5.2%, COc1ccccc1-c1n[nH]c2c1[C@H](C)CC[C@H]2C(C)C 15.1%, COc1cccc2c1OCC(C(=O)NCc1ccc(Cl)cc1Cl)=C2 -78.6%, COc1ccc([N+](=O)[O-])cc1NC(=O)CCc1ccccc1 -7.7%, CCn1c2ccccc2c2cc(NC(=O)C/C(C)=N/NC(=O)c3ccccc3N)ccc21 -2.8%, COc1ccccc1CSc1nc2ccccc2[nH]1 2.2%, O=C(CNC(=O)c1ccccc1)NCC(=O)OCc1ccc(Cl)cc1 5.3%, c1ccc(-n2nnnc2NC2CCCCCC2)cc1 12.5%, COc1ccc(C(=O)NC(=S)Nc2ccccc2N2CCN(S(C)(=O)=O)CC2)cc1OC -12%, Cc1nnc(NC(=O)CSc2nc(C3CCCCC3)nc3ccccc23)s1 1.6%, Cc1c(C(=O)OC(C)C)sc(NC(=O)c2cccnc2)c1C#N -4.7%, Cc1ccc(NC(=S)Nc2ncccc2C)c(C)c1 -5.2%, CCOC(=O)C1CN(S(=O)(=O)c2ccc(F)cc2)C1 6.7%, CCCC(=O)NC(Nc1ccccc1OC)C(Cl)(Cl)Cl (stereo unspecified) -3.9%, CC(C)C(=O)OCC(=O)Nc1ccc2c(c1)CCC2 -1.7%, Cc1ccc(S(=O)(=O)N(CC(=O)N/N=C/c2ccc(F)cc2)c2cccc3cccnc23)cc1 6.1%, N#Cc1c(C(F)(F)F)cc(-c2ccccc2)nc1SCC(=O)N1CCOCC1 0.7%, N#C/C(=C1/CCCN1)c1ccccn1 -2.3%, Cc1cc(C)cc(OCC(=O)NNC(=O)c2cc3ccccc3oc2=O)c1 2%
